Screen size: about 5,500 compounds; about 2,000 (36%) were called active. Roughly 18% stayed inconclusive and do not appear here. Cut-off read from the data, not from the text of the source: active = normalized growth mostly below about 0.91 (no sharp cut-off); inconclusive = no clear call, values can overlap the other calls; inactive = mostly above about 0.92. The list shows a part of the results.
Experiment: chemical genetic growth profiling, strain panel (AID 1159580);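 note: tested at 20 µM; growth read once vehicle control cultures reached saturation at 30 °C; 1 = growth at the plate median or of vehicle wells; lower values mean less growth of the strain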
Conditions: S. cerevisiae deletion strains, growth OD

Measured: normalized growth

CCN(CC)[N+]([O-])=NO
inactive: locus YHR030C, strain SLT2, hits give low values 0.974 | locus YHR079C, strain IRE1, hits give low values 0.986 | locus YJL095W, strain BCK1, hits give low values 0.987 | locus YJR066W, strain TOR1, hits give low values 0.931 | locus YLR113W, strain HOG1, hits give low values 0.961 | locus YNL183C, strain NPR1, hits give low values 0.935 | locus YOR231W, strain MKK1, hits give low values 0.966 | locus YPL256C, strain CLN2, hits give low values 0.951
